For 49 compounds, activity change (PNC), negative = inhibition results are on record in PubChem BioAssay AID2417 (National Center for Advancing Translational Sciences (NCATS), 2010).

SMILES strings stand for the structures. Screen size: about 140,000 compounds; about 4,300 (3.1%) were called active. Roughly 21% stayed inconclusive and do not appear here. Many of the other results were omitted from the sample, so actives are more common in it than they were. A number with no mark means an inactive call.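 The calls were made as follows: active = readout at or below -70, meaning at least 70% loss of cells showing the perinucleolar compartment, a nuclear body marking cancer cells; inconclusive = readout between -30 and a set limit; inactive = the rest.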

This experiment in a line: High Content Assay for Compounds that inhibit the Assembly of the Perinucleolar Compartment.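 Also: plate controls were DMSO wells for no effect and camptothecin positive control wells for full effect.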 Particulars: PC3M PTB-GFP, PNC prevalence imaging, 16 h; at 10 µM; active compounds read low. Summed up: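 PC3M cells stably expressing PTB-GFP, 750–1000 cells/well, treated 16 h at 37 °C with compound (23 nl of library stock), in duplicate. After paraformaldehyde fixation and Hoechst stain, imaged at 20x; PNC prevalence scored by image analysis.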
Regarding `CNS(=O)(=O)c1ccc(N2CCCC2=O)c([N+](=O)[O-])c1`, the activity change (PNC), negative = inhibition is -24.4%. In the case of `CC(=O)NC1=NN(C(C)=O)C(C)(CCS(=O)(=O)c2ccc(Cl)c(Cl)c2)S1` (centres undefined) it was 72.1%; in that of `CCOC(=O)c1c(-c2cccc(C)c2)csc1NC(=O)c1c(-c2ccccc2)noc1C`, -101% (active). With `CCCCC(=O)Nc1ccc(C(=O)Nc2cc(C(F)(F)F)ccc2Cl)cc1` the figure was 22.8%; with `COc1cc(OC)cc(C(=O)NC2CCN(C(=O)N3c4ccccc4Sc4ccccc43)CC2)c1`, -91% (active).

Turning to `NC(=O)COc1ccc2c3c(c(=O)oc2c1)CCCCC3`, the activity change (PNC), negative = inhibition was -10.3%. Take `COc1ccc(OCC(=O)Nc2nnc(-c3ccco3)s2)cc1`: the activity change (PNC), negative = inhibition is -113% (active).

Consider `CC(=O)NC(Cc1ccccc1)C(=O)NC1CCN(c2ncccc2[N+](=O)[O-])CC1` (centres undefined), for which the activity change (PNC), negative = inhibition was 23.2%. In the case of `O=C(OCN1C(=O)c2ccccc2C1=O)/C(=C\c1ccco1)NC(=O)c1ccccc1` it was 73.8%. On to `COC(=O)Cc1ccc(N(Cc2ccccc2F)S(=O)(=O)c2ccc(Br)cc2)cc1`, for which the activity change (PNC), negative = inhibition was -15.9%.

`COc1ccccc1C(=O)Nn1c(-c2cccs2)nc2ccccc2c1=O`: the activity change (PNC), negative = inhibition was -26.6%. `CC(=O)Nc1ccc(S(=O)(=O)NC(C)C(=O)OCC(=O)NC2CCCC2)cc1` (centres undefined): the activity change (PNC), negative = inhibition was 5.59%. For `COCCn1c(=O)[nH]c(=O)c2cc(C(=O)c3cc(OC)ccc3O)cnc21`, the activity change (PNC), negative = inhibition was -8.95%. In the case of `S=C(NCCc1ccccc1)NCc1ccccc1Cl` it was 29.5%; in that of `O=C(NCCN1CCOCC1)[C@H](Cc1ccccc1)N1C(=O)c2ccccc2C1=O`, -13.4%. With `O=C1/C(=C\c2cccnc2)CN(Cc2ccccc2)C/C1=C\c1cccnc1` the figure was -112% (active); with `COc1cc(/C=N\NC(=O)c2nonc2N)c(OC)cc1Br`, 16.4%. Take `O=C(OCC(=O)c1c[nH]c2ccccc12)c1cccc(O)c1`: the activity change (PNC), negative = inhibition was 49.4%. As for `Cn1c(=O)[nH]c(=O)c2c1nc(NCCCn1ccnc1)n2Cc1cccc(Br)c1`, the activity change (PNC), negative = inhibition is -100% (active).

Turning to `CCOc1ccc(C(=O)Nc2nccs2)cc1[N+](=O)[O-]`, the activity change (PNC), negative = inhibition is 8%. In the case of `CC(C)n1c(NCc2c[nH]c3ccccc23)nc2ccccc21` it was -100% (active); in that of `O=[N+]([O-])c1cccc(S(=O)(=O)N2CCCCCC2)c1`, -7.16%; in that of `COc1ccccc1-c1nnc(SCC(=O)Nc2cc(C)on2)o1`, -4.25%. With `O=C(COC(=O)Cc1ccc(Br)cc1)Nc1c(F)c(F)c(F)c(F)c1F` the figure was 16.2%.

As to `CN(c1ccc(C(=O)N2CCc3ccccc3C2)cc1)S(C)(=O)=O`, the activity change (PNC), negative = inhibition is -100% (active). In the case of `Cc1nc2sc(C(=O)c3ccccc3)c(N)c2c2c1CCCC2` it was 7.19%; in that of `COc1ccc(S(=O)(=O)Nc2ccc3oc(C)c(C(C)=O)c3c2)cc1`, 56.6%. In the case of `Cn1cc(C(=O)NCc2ccccc2F)cn1` it was -25.6%. In the case of `Cc1ccc(C(C)(C)C)c(OCCCCN2CCCC2)c1` it was -12.5%; in that of `NNC(=O)c1ccc(Cl)cc1Cl`, 5.71%; in that of `O=C(Nc1ccccc1Cl)O/N=C(/c1ccccc1)c1ccccn1`, -96.2% (active).

As to `COCC(=O)Nc1cc(C(=O)OC)cc(C(=O)OC)c1`, the activity change (PNC), negative = inhibition was 0.32%. With `COc1ccc(C(=O)Nc2nc(-c3ccc(OC)cc3)c(-c3ccc([N+](=O)[O-])cc3)s2)cc1` the figure was -23.3%; with `CC(C)(C)NC(=O)Cn1nnc(-c2ccccc2Cl)n1`, 25.1%; with `COC(=O)Cc1ccc(OCC(=O)Nc2ccc(OC(F)(F)F)cc2)cc1`, -17.1%. As for `CCCCN(Cc1ccccc1)C(=O)C1CCN(Cc2sccc2C)CC1`, the activity change (PNC), negative = inhibition was 30.3%. In the case of `CCOc1ccccc1NC(=O)Nc1cc(OC)ccc1OC` it was 48.5%.

For `CC(c1ccccn1)N(CCN(C)C)C(=S)Nc1ccccc1F` (centres undefined), the activity change (PNC), negative = inhibition was -111% (active). Consider `COc1ccc(/C(N)=N/OC(=O)Cc2ccccc2)cc1`, for which the activity change (PNC), negative = inhibition was 17.5%. On to `CC(NC(=S)Nc1ccc(S(N)(=O)=O)cc1)c1ccc2c(c1)OCO2` (centres undefined), for which the activity change (PNC), negative = inhibition was -20.3%. In the case of `Cc1ccc(C(=O)OCC(=O)NCc2ccc3c(c2)OCO3)s1` it was -9.27%. As to `COc1ccccc1Oc1ccc(N/C=C2/CCCC2=O)cc1`, the activity change (PNC), negative = inhibition is 39.1%. In the case of `O=C(N/N=C\c1ccc(Br)cc1)c1ccc(Cn2cccn2)o1` it was -11.4%; in that of `Cc1cnc(NC(=O)CSc2c(Cl)cccc2Cl)s1`, 79.3%. For the compound `CCN(CC)CCNC(=O)Cn1cnc2sc(C)c(S(=O)(=O)N3CCOCC3)c2c1=O`, the activity change (PNC), negative = inhibition is -100% (active). As for `CCCCc1nc(NCc2ccccc2)c(C#N)c2c1CCCC2`, the activity change (PNC), negative = inhibition is 225%. With `Cc1ccc2nsnc2c1NC(=O)c1ccccc1[N+](=O)[O-]` the figure was -1.05%; with `C=CCn1c(SCc2ccc(Cl)c(Cl)c2)nnc1C(CO)NC(=O)c1ccc(OC)cc1` (centres undefined), -102% (active). With `COCCOC(=O)C1=C(C)NC(=O)CC1c1cc2c(cc1Br)OCO2` (centres undefined) the figure was 63.3%.
